Experimental data as given in PubChem BioAssay AID504333 (National Center for Advancing Translational Sciences (NCATS), 2011).
Hit rate of the full screen: of about 360,000 compounds, about 16,000 (4.4%) were called active. About 9% were inconclusive and are not listed. Shown is part of a subset that was picked to be rich in actives. Unmarked numbers belong to inactive results. Calls come from the whole dose curve; as a rule, active = well fitted inhibition curve with a large enough effect; inconclusive = small, poorly fitted or top-dose-only effect; inactive = no such curve, though single readings can be large or run the other way.

biological target: Bromodomain adjacent to zinc finger domain protein 2B (Homo sapiens) (UniProt Q9UIF8); assay: qHTS Assay for Inhibitors of BAZ2B; conditions: AlphaScreen BAZ2B-H3K14Ac peptide displacement; series mostly up to 114 µM; activity change, negative = inhibition: at the top concentration; note: nearly all actives have a fitted effect of over 60% in size
Summary of the method: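 AlphaScreen displacement of biotin-H3(5-23)K14Ac peptide (50 nM final) from BAZ2B (50 nM final) in PBS pH 7.4, 0.01% Tween-20; complex preformed 30 min RT, then compounds (top 110 uM) 30 min RT, beads 20 min dark.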
% is set by controls: 0 for no effect and ±100 for the full control effect; potency is the fitted concentration of half-maximal effect.

Chain of Bromodomain adjacent to zinc finger domain protein 2B (Homo sapiens) (Q9UIF8 whole entry, looked up, the tested form may be a part): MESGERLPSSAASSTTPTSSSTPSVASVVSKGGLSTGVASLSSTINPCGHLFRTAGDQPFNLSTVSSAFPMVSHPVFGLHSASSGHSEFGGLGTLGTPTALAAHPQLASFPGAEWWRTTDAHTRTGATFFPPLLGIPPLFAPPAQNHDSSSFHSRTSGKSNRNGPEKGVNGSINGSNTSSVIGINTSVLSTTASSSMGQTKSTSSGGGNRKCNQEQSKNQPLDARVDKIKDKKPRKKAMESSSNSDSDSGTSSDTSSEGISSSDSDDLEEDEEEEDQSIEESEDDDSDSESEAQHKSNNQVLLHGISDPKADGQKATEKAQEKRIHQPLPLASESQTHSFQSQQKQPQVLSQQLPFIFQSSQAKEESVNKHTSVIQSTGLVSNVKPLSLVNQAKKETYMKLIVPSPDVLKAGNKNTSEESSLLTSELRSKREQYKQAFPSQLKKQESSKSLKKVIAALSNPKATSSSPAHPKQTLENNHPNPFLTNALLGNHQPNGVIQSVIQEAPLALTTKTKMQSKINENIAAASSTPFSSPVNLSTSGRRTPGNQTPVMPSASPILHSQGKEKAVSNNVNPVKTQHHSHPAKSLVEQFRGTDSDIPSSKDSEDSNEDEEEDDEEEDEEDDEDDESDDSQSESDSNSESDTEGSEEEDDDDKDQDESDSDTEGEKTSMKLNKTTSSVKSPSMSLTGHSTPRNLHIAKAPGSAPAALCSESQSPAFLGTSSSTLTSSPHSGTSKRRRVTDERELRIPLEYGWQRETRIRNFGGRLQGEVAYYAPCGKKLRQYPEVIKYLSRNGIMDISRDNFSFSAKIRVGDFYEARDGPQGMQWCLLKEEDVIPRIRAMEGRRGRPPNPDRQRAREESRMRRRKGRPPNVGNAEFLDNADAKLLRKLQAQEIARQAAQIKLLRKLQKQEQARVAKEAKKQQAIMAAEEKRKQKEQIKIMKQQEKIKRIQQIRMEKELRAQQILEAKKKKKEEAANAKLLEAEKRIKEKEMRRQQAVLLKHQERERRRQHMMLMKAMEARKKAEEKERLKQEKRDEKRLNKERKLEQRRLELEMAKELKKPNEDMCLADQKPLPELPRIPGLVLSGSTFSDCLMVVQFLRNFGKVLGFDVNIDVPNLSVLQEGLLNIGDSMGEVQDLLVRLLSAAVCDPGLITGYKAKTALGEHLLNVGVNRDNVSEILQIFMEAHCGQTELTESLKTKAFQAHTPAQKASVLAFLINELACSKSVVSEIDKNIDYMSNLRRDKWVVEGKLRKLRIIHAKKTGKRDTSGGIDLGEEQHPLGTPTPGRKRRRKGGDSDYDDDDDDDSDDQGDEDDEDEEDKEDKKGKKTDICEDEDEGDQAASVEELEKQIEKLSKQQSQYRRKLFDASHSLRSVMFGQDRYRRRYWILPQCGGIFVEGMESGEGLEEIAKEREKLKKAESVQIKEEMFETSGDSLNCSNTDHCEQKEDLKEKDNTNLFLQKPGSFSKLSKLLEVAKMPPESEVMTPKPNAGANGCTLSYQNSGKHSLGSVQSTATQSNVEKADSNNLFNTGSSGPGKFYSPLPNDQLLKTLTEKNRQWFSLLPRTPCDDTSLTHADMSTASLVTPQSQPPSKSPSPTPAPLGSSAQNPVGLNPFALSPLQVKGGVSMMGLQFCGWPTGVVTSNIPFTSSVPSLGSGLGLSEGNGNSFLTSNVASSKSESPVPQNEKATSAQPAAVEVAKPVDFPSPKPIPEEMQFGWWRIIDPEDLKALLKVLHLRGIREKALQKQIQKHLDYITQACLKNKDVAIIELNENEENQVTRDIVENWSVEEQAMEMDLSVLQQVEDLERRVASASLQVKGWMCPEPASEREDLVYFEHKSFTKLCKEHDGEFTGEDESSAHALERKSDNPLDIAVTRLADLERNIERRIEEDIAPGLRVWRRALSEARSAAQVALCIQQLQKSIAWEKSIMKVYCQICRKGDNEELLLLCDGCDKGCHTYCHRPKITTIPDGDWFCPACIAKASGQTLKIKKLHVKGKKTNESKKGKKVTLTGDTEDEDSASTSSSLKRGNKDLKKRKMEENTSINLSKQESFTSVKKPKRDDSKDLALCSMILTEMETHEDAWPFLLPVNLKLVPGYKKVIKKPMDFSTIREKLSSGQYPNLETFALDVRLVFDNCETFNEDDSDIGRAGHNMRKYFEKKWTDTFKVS

| SMILES | activity change, negative = inhibition | Potency |
| --- | --- | --- |
| Cc1c(OC(C)C(=O)N[C@@H](Cc2ccccc2)C(=O)O)ccc2c3c(c(=O)oc12)CCCC3 (stereo partly drawn) | 4.24% |  |
| Cc1cccn2c(=O)c(C=O)c(Nc3ccc(S(N)(=O)=O)cc3)nc12 | 6.46% |  |
| C=CC[n+]1c(-c2ccc(C)cc2)csc1NNC(=O)Nc1ccccc1 |  | 31.6 µM (active) |
| CCOC(=O)c1ccc[n+](CC(=O)Nc2ccccc2OC(F)F)c1 | -1.09% |  |
| Cc1ccc(/C=N/NC(=O)C2=NNC(c3ccccc3)(c3ccccc3)C2)c(O)c1 | -5.41% |  |
| CCc1ccc(NC(=O)CCCc2nnc3n(CCCOC)c(=O)c4sccc4n23)cc1 | -31.2% |  |
| COCc1ccc(C(=O)N2CCc3c([nH]c4ccccc34)C2c2ccccn2)s1 (stereo not drawn) |  | 35.5 µM (active) |
| N#Cc1ccc(Oc2cc(C(F)(F)F)nc(-c3ccccn3)n2)cc1 | -6.1% |  |
| CC1(C)N=C(SCc2ccccc2Cl)c2ccccc2N1 | 162% [at 57.1 µM] |  |
| Cc1cc(NC(=O)C2CCC(CNS(=O)(=O)c3ccc(Br)s3)CC2)ccc1Br (stereo not drawn) | 0.805% |  |
| CCc1nc2nc(C)cc(Nc3ccc(F)c(Cl)c3)n2n1 | 1.95% |  |
| COc1cc(N2CCCC2)c(OC)cc1/C=C(/C#N)c1cccc(Br)c1 |  | 10 µM (active) |
| COc1ccc(OC)c(NC(=O)CN(C)CCOc2ccc(Br)cc2)c1 | -0.9% |  |
| CC(C)c1ccc(Nc2nnc(SCC(=O)c3nnc(-c4ccccc4)o3)s2)cc1 |  | 35.5 µM (active) |
| COc1ccccc1/C=N/N1CCN(Cc2ccccc2Cl)CC1 |  | 44.7 µM (active) |
| Cc1ccccc1Nc1c(-c2ccccc2)nc2ncccn12 | -5.09% |  |
| CCC(CC)c1nnc(NC(=O)C2=COCCO2)s1 | 4.03% |  |
| O=C(CN1C(=O)COc2ccc(S(=O)(=O)N3CCOCC3)cc21)N1CCN(c2cccc(Cl)c2)CC1 | -21.7% |  |
| CN(C)CCCN(C(=O)c1ccc(S(=O)(=O)N2CCCCCC2)cc1)c1nc2ccc(Br)cc2s1 |  | 28.2 µM (active) |
| Cc1ccn2c(=O)nc(SCC(=O)NCc3ccc(F)cc3)nc2c1 | 7.72% |  |
| CC[C@@H](C)[C@@H](C(=O)N1CCN(C(=O)OC(C)(C)C)CC1)n1cc(CCC(=O)O)nn1 | 0.303% |  |
| COc1ccc(Cn2c(=S)[nH]c3cc(C(=O)NCCCN4CCOCC4)ccc3c2=O)cc1 | -4.26% |  |
| Cc1cccc(C(=O)Nc2ccc(-c3nc4ncccc4o3)cc2C)c1 | -1.15% |  |

| SMILES | activity change, negative = inhibition | Potency |
| --- | --- | --- |
| CN(CC(=O)Nc1ccccc1F)S(=O)(=O)c1ccc2c(c1)c(=O)n(C)c(=O)n2C | 4.31% [at 57.1 µM] |  |
| COc1ccc(OCc2ccc(-c3nc4ccccc4c(=O)n3N)o2)cc1 | -21.5% |  |
| Cc1cccc(NC(=O)N2CCC(CN3CCc4ccccc4C3)CC2)c1C | -0.909% |  |
| O=C(CCc1ccccc1)Nc1nn[nH]n1 |  | 70.8 µM (active) |
| COc1cc(NS(=O)(=O)c2ccc3ccccc3c2)c2ncccc2c1 | 19.5% |  |
| Cc1sc2nc(CSCC(=O)Nc3c(Cl)cccc3Cl)[nH]c(=O)c2c1C | 9.3% |  |
| COc1ccc(-c2onc(C)c2C)cc1S(=O)(=O)NCc1cccs1 | -0.451% |  |
| CCC(=O)N1CCc2cc(Br)cc(S(=O)(=O)CCC(=O)NCCc3ccc(OC)c(OC)c3)c21 | 27% |  |
| COc1cc(/C=C2/C(=O)NN(c3ccc(F)cc3)C2=O)cc([N+](=O)[O-])c1O |  | 39.8 µM (active) |
| CCc1ccc(CNC(=O)c2ccc(CS(=O)c3ccc(Br)cc3)o2)cc1 (stereo not drawn) | 0.453% |  |
| C#CCOCCOCCOCCNc1nc(N2CCN(C(=O)Cn3cc(CCCCN)nn3)CC2)nc(N2CCN(C(=O)[C@H](CCCCN)n3cc(CCC(=O)O)nn3)CC2)n1 | 3.13% |  |
| Nc1ccc(Nc2ccccc2)cc1 |  | 35.5 µM (active) |
| CCS(=O)(=O)c1ncc(N(Cc2ccc(F)cc2)Cc2ccco2)c(C(=O)Nc2cc(C)ccc2C)n1 | -1.24% |  |
| O=C(Cn1c(=O)n(-c2ccc(F)cc2)c(=O)c2sc3ccccc3c21)NC1CCCC1 | -9.41% |  |
| Cc1ccccc1Nc1nc(-c2cccnc2)cs1 |  | 39.8 µM (active) |
| CCCN(CCC)S(=O)(=O)c1ccc(C(=O)Nc2sc3c(c2C(=O)OC)CCN(CC)C3)cc1 | 5.32% |  |
| Cc1ccc(NC(=O)c2cccnc2C(=O)Nc2ccc(C)cc2)cc1 | -9.55% |  |
| CC(C)c1ccc(NC(=O)Cn2nnc(C(=O)NCCc3ccccc3)c2N)cc1 | 8.13% [at 57.1 µM] |  |
| COc1cc(/C=C2\C(=N)N3N=C(CC(=O)N4CCOCC4)SC3=NC2=O)cc(OC)c1OC | -26.7% |  |
| CCOc1ccccc1N1CCN(C(=O)c2ccc3[nH]c(C)c(C)c3c2)CC1 |  | 44.7 µM (active) |
| COc1ccc(/C=C2\SC(=O)N(CCC(=O)NC3CCS(=O)(=O)C3)C2=O)cc1 (stereo not drawn) | -17.6% |  |
| COc1ccccc1N1CCN(c2ccc([N+](=O)[O-])nc2)CC1 | -22% |  |
| Cc1cc(C)cc(NC(=O)CCS(=O)(=O)c2cc3c4c(c2)CCN4C(=O)CC3)c1 | 5.77% |  |

| SMILES | activity change, negative = inhibition | Potency |
| --- | --- | --- |
| COc1ccccc1CN1CCN(C(c2ccccc2)c2ccccc2)CC1 |  | 79.4 µM (active) |
| CC(=O)N1c2ccc(S(=O)(=O)N3CCCCCC3)cc2CC1C(=O)NCc1ccccc1C (stereo not drawn) | -10.3% |  |
| Cc1ccc(SCC(=O)Nc2ncc(C)s2)cc1 | 19.4% |  |
| CCOc1ccc(C(=O)c2cn(Cc3ccccc3OC)c3ccc(F)cc3c2=O)cc1 | -19.9% |  |
| CC(=O)Nc1cc(C(=O)NCc2ccc(F)cc2)ccc1Sc1ccc(F)cc1 | -0.997% |  |
| CCOc1ccc2nc(N3CCC(C(=O)Nc4cc(C)ccc4C)CC3)sc2c1 | 3.43% |  |
| NS(=O)(=O)c1ccc(CNC(=O)c2cnccn2)cc1 | -0.375% |  |
| COc1ccc(CCNCc2c(-c3ccccc3)n(C)c3ccccc23)cc1 |  | 50.1 µM (active) |
| COC(C(=O)Nc1ccc(C(C)=O)cc1)c1ccccc1 (stereo not drawn) | 6.93% |  |
| CCOc1cc(CN2CCN(C(=O)CC(C)C)CC2)ccc1OC | 14.7% |  |
| CC(=O)Nc1cc(C(=O)NCc2ccc(F)cc2Cl)ccc1Sc1ccc(Cl)cc1 | -4.28% |  |
| Cc1ccc(S(=O)(=O)N2CCN(CC(=O)N/N=C/c3cc([N+](=O)[O-])ccc3Cl)CC2)cc1 | 8.66% |  |
| CCOc1ccc(CNC(=O)c2ccc3nc(CC)c(CC)nc3c2)cc1OC | -2.35% |  |
| COc1ccc(CNC(=O)Cn2nnc(-c3ccccc3F)n2)cc1 | -23.3% |  |
| COc1ccc(S(=O)(=O)n2nc(C)c(S(=O)(=O)N3CCCCCC3)c2C)cc1 | -5.25% |  |
| Cc1cccc(N2CCN(c3ccc(C(=O)O)cc3NC(=O)c3ccccc3F)CC2C)c1 (stereo not drawn) |  | 56.2 µM (active) |
| CSCCC(NC(=O)c1ccco1)C(=O)OCC(=O)Nc1ncc(Cl)c(C)c1Cl (stereo not drawn) | -37.8% |  |
| CCc1ccc(C(=O)NN=C2CCCCCC2)s1 | -19.5% |  |
| COc1ccc(-c2nnc(SCC(=O)NC3CCCCC3)o2)cc1OC | 11.7% |  |
| Cc1cc(C)c(/C=C/c2onc(C)c2S(=O)(=O)N2CCC(C(=O)Nc3ccc(Cl)cc3C)CC2)c(C)c1 | 1.4% |  |
| COc1ccc(-c2nc(CN3CCC(C(=O)NCCN(CC(C)C)CC(C)C)CC3)c(C)o2)cc1OC | -14.9% |  |
| CCn1c(SCC(=O)Nc2ccc3c(c2)OCCO3)nnc1-c1ccncc1 | 4.75% |  |
